In PubChem BioAssay (NCI):
“And” between values parts separate entries of the source, which are not always exact repeats. Identical values can stand only once. Compounds without any hit were thinned out: in the full panel of roughly 83,000, 20% have a hit.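 Plates (96-well) were seeded with cells, treated with compound at one concentration, and incubated for 48 hours before percent growth was determined.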 The source made the active and inactive calls.

These compounds were tested on T-47D breast (assay: NCI-60 one-dose screen, 48 h (100 = growth as untreated, 0 = no growth, -100 = all killed)). Conditions: 10 µM unless noted.
Method: Growth inhibition of the T-47D human tumor cell line is measured as a screen for anti-cancer activity. Cells are grown in 96 well plates and exposed to the test compound for 48 hours. Compounds are tested at a single concentration, which is 10^-5 M for most compounds. The reported endpoint is percent growth (GI% or GIPRCNT), where numbers from 0 - 100% represent growth inhibition, and numbers from -100% - 0 represent cell death. For example, a value of 40 represents 60% growth inhibition. A value of 0 means no net growth occurred over the course of the experiment. A value of -40 indicates 40% of cells at the beginning of the experiment died by the end of the experiment. A value of -100 means all cells are dead at the end of the experiment.
NCI-60 Human Tumor Cell Lines Screen was performed using the standard one-dose NCI protocol, which is described in more detail at https://dtp.cancer.gov/discovery_development/nci-60/default.htm.
Compounds with GIPRCNT values below 10 were considered active. Activity score was based on GIPRCNT using the following formula: […]
Score is 0 for GIPRCNT values of 100 or above, 50 for GIPRCNT values of 0, and 100 for GIPRCNT values of -100.

Q: How did the growth turn out when `CN1CNC(=O)NC1` was run?
A: 112% (inactive) and 100% (inactive)

Q: With `CC1CCC2(C(=O)O)CCC3(C)C(=CCC4C5(C)CCC(O)C(C)(C)C5CCC43C)C2C1C` (stereo not given) as the compound, how does the growth read?
A: 49% (inactive) and 77.2% (inactive)

Q: With `O=CN1CCCCC1` as the compound, how does the growth read?
A: 109% (inactive)

Q: With `O=C1C=C(Nc2ccccc2)c2ccccc2C1=O` as the compound, how does the growth read?
A: 77.2% (inactive) and 102% (inactive)

Q: `c1ccc2c(c1)OC1OC2Oc2ccccc21` was tested. Which growth did it give?
A: 100% (inactive)

Q: Which growth does the source give for `Cn1cnc([N+](=O)[O-])c1Sc1ncn[nH]1` here?
A: 94.2% (inactive)

Q: `CC(C)NC(=O)N/C=C(\C#N)C(N)=O` was tested. Which growth did it give?
A: 101% (inactive)

Q: With `N#CC(C#N)N=Nc1cc(Cl)ccc1Cl` as the compound, how does the growth read?
A: 96.7% (inactive)

Q: `OCCN1CCCCCCC1` was tested. Which growth did it give?
A: 95.6% (inactive)

Q: Which growth does the source give for `CCCCOC(=O)/C=C\C(=O)NC(N)=O` here?
A: 60.4% (inactive)

Q: How did the growth turn out when `CC1=C/C(O)CC(=O)Cc2nc(co2)C(=O)N2CCC=C2C(=O)OC(C(C)C)C(C)/C=C\C(=O)NC/C=C\1` (stereo not given) was run?
A: 89.4% (inactive)

Q: With `NC(Cc1c[nH]c2ccccc12)C(=O)O` (stereo not given) as the compound, how does the growth read?
A: 110% (inactive)

Q: With `CC(=O)OC(C)C(=O)NCC(C)O` (stereo not given) as the compound, how does the growth read?
A: 96.3% (inactive)

Q: How did the growth turn out when `CC1CCC2(OC1)OC1CC3C4CC=C5CC(O)CCC5(C)C4CCC3(C)C1C2C` (stereo not given) was run?
A: 106% (inactive)

Q: How did the growth turn out when `CN(C)CC1CCCCCC(CN(C)C)C1=O` (stereo not given) was run?
A: 22.2% (inactive)

Q: How did the growth turn out when `Nc1cc(N)c(N)cc1N` was run?
A: 81.7% (inactive)

Q: How did the growth turn out when `Cc1cc2ccccc2cn1` was run?
A: 104% (inactive) and 107% (inactive)

Q: With `CC(=O)NCC(=O)c1ccc([N+](=O)[O-])cc1` as the compound, how does the growth read?
A: 86.3% (inactive)

Q: For `O=C1CSC2=NCCN12`, which growth is on record?
A: 111% (inactive)

Q: With `CN(C)c1ccc(/C=C\C(=O)c2ccccc2)cc1` as the compound, how does the growth read?
A: 85.2% (inactive) and 89.3% (inactive)

Q: How did the growth turn out when `CCCCOc1ccc(Nc2cc(Cl)ccc2C(=O)O)cn1` was run?
A: 92.6% (inactive) and 92.3% (inactive)

Q: Which growth does the source give for `CCCCCCCCCCCCCCCCC(C(=O)O)C(O)(CC(=O)O)C(=O)O` (stereo not given) here?
A: 98.2% (inactive) and 4.81% (active)

Q: With `O=C1OC(C(O)C(O)CO)C(O)=C1O` (stereo not given) as the compound, how does the growth read?
A: 103% (inactive) and 83.1% (inactive)

Q: How did the growth turn out when `O=c1[nH]cnc2c1ncn2C1OC(CO)C(O)C1O` (stereo not given) was run?
A: 103% (inactive) and 107% (inactive) and 90.2% (inactive)

Q: With `O=C(Cc1ccccc1)c1ccc(O)c(Cl)c1` as the compound, how does the growth read?
A: 43.9% (inactive)

Q: For `NC1CCC(C(=O)O)CC1` (stereo not given), which growth is on record?
A: 90.5% (inactive) and 95.8% (inactive)

Q: How did the growth turn out when `OCC1OC(O)C(O)C(O)C1O` (stereo not given) was run?
A: 102% (inactive)

Q: For `Cc1ccc(=O)[nH]n1`, which growth is on record?
A: 109% (inactive) and 95.4% (inactive)

Q: `NN1CCOC(c2ccccc2)C1` (stereo not given) was tested. Which growth did it give?
A: 109% (inactive)

Q: For `C/C(=C\c1ccccc1)c1ccccn1`, which growth is on record?
A: 94.7% (inactive)

Q: For `CCN(CCNS(C)(=O)=O)c1ccc(N)c(C)c1`, which growth is on record?
A: 1.47% (active) and 56.8% (inactive)

Q: `CC(C)NCC(O)c1ccc(O)c(O)c1` (stereo not given) was tested. Which growth did it give?
A: 98% (inactive) and 90.5% (inactive) and 102% (inactive)

Q: How did the growth turn out when `CC(C)(O)C(=O)O` was run?
A: 100% (inactive)

Q: With `O=C1OC(c2ccccc2)=N/C1=C\c1ccccc1` as the compound, how does the growth read?
A: 96.4% (inactive)

Q: For `O=C(O)CCCl`, which growth is on record?
A: 110% (inactive)

Q: With `COc1ccc2cc1Oc1ccc(cc1)C[C@H]1c3cc(c(OC)cc3CCN1C)Oc1c(OC)c(OC)cc3c1[C@H](C2)N(C)CC3` as the compound, how does the growth read?
A: 93.1% (inactive)

Q: Which growth does the source give for `ClCCOCCOc1ccc(C2CCCCC2)cc1` here?
A: 96.7% (inactive)

Q: With `C#CCOC(=O)Nc1ccccc1` as the compound, how does the growth read?
A: 109% (inactive)

Q: `CCCCCCCCCCNC(=O)CI` was tested. Which growth did it give?
A: -21.1% (active)

Q: `Cl` was tested. Which growth did it give?
A: 101% (inactive)
